DT40 TDP1 no CPT – qHTS for Inhibitors of human tyrosyl-DNA phosphodiesterase 1 (TDP1): qHTS in cells in absence of CPT | Potency, µM (series often up to 46.2 µM), without a hit: top-dose activity change, negative = growth inhibition, most hits filed as inhibitors | 15% of 420,000 active | DT40 Tdp1-/- hTDP1 cells, no CPT, ATP luminescence, 48 h; further: potency means the concentration at half of the fitted maximal effect; nearly all actives have a fitted effect of over 55% in size
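Growth kinetics read by CellTiter-Glo luminescence after ≥48 hr at 37 °C. Cells: DT40 Tdp1-/- stably carrying human TDP1, 400 per well, compound exposure in the absence of CPT (DMSO vehicle).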
ELG1 DNA repair – inhibitors of ELG1-dependent DNA repair in HEK293T cells. HEK293T ELG1-luciferase reporter, luminescence, 16 h; DNA damage induced by 5-fluorouridine. Potency, µM (highest dose often 46.1 µM), without a hit: top-dose activity change, negative = inhibition, actives largely listed as inhibitors. 2.3% of 330,000 active. AID 504467; further: potency means the concentration at half of the fitted maximal effect; nearly all actives have a fitted effect of over 55% in size
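DMSO vehicle served as the neutral condition. Each well held 2,000 cells given 5-fluorouridine plus compound; after 16 hr at 37 °C/5% CO2, ONE-Glo was added and luciferase measured 30 min later.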
HT1080NT lethal – kills 2HG-producing HT-1080-NT fibrosarcoma cells; HT-1080-NT fibrosarcoma viability, CellTiter-Glo ATP luminescence, 48 h; Potency, µM (doses to about 46.1 µM), for inactives: top-dose activity, negative = less viability, usual class: cytotoxic; 1.6% of 360,000 active; AID 686970;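 further: NT is the 2HG producing partner of a matched IDH1 knockdown line; potency means the concentration at half of the fitted maximal effect; 0% = DMSO-treated cells and -100% = media-only wells without cells; nearly all actives have a fitted effect of over 55% in size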
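HT-1080-NT fibrosarcoma cells (2HG-overproducing), 750 cells/well in RPMI with 5% FBS, dosed after 2 h and incubated 48 h at 37C. CellTiter-Glo luminescence normalized to DMSO and no-cell wells; concentration-response curves fitted and classed.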
HT1080 IDH1KD tx – toxicity to HT-1080 IDH1 knockdown cells (counter line); HT-1080 IDH1 knockdown viability, ATP luminescence, 48 h; Potency, µM (doses to about 46.1 µM), inactives show at the top dose activity, negative = toxicity, actives largely listed as cytotoxic; 2% of 360,000 active; AID 686971;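 further: potency means the concentration at half of the fitted maximal effect; 0% = DMSO wells and -100% = cell-free medium wells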
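CellTiter-Glo luminescence after 48 h compound exposure at 37 degrees C of IDH1-knockdown HT-1080 cells in 5% FBS RPMI. %Activity scaled between DMSO wells and cell-free media wells, with curves fitted and assigned curve classes.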
DT40 TDP1 CPT – growth inhibition of DT40 Tdp1-/-;hTDP1 cells with camptothecin (screen for TDP1 inhibitors) | chicken DT40 Tdp1-/-;hTDP1 cells + 20 nM CPT, ATP luminescence, 48 h | Potency, µM (top dose mostly 46.2 µM), for inactives: top-dose activity change, negative = growth inhibition, actives largely listed as inhibitors | 12% of 420,000 active; further: potency means the concentration at half of the fitted maximal effect; nearly all actives have a fitted effect of over 55% in size
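Chicken DT40 Tdp1-/- cells stably complemented with human TDP1 were seeded at 400 cells/well in medium containing 20 nM camptothecin, exposed to pin-transferred compounds, and grown at 37 °C for at least 48 hr. Viability was read as ATP luminescence.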
IL1B secr inh – inflammasome signaling inhibition, IL-1 beta readout | activity change, % at 57.5 µM | 4.7% of 360,000 active | THP-1 LPS/ATP IL-1B secretion, AlphaLISA, 16 h; stronger effect = lower value | AID 743279; in the data active means activity change below about -50%; inconclusive means mostly about -30% to -49%
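Secreted IL-1B measured by AlphaLISA bead assay after 16 h compound exposure of THP-1 cells; compounds (final up to 57.5 uM) added 1 h before LPS (250 ng/mL) and ATP (1.25 mM) stimulation; lower signal means less secretion.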
* marks the source's active call; other numbers are inactive results; i = inactive; ? = inconclusive; . = not tested or not shown. Most compounds without a hit are left out; they make up all but 19% or so of the library. Unless noted, the call rests on the fitted dose curve; in most records, active means well fitted curve in the direction sought with a large enough effect; inconclusive means small, poorly fitted or top-dose-only effect, or another doubt; inactive means no such curve, though single readings can be large; an effect the other way counts as inactive or inconclusive. Unless noted, on the % scale 0 is the no-effect control and ±100 the full control effect.

SMILES	DT40 TDP1 no CPT	ELG1 DNA repair	HT1080NT lethal	HT1080 IDH1KD tx	DT40 TDP1 CPT	IL1B secr inh
Cc1ccc(O)c(NC(=O)c2cccc(NC(=O)c3ccco3)c2)c1	23µM*	?	-11%	-13%	?	-18
CC(C)(C)c1ccc(C(=O)NCC2CCCN2S(=O)(=O)c2ccccc2)cc1 (stereo unspecified)	12µM*	0%	?	-14%	8.2µM*	-57*
COc1cccc(CNc2nc3cc(-c4ccc(C(=O)N5CCN(C)CC5)cc4)sc3c(=O)n2C)c1	?	.	23µM*	15µM*	21µM*	-20
CCCCOc1ccc(C2c3c(-c4ccccc4O)n[nH]c3C(=O)N2Cc2ccncc2)cc1OC (stereo unspecified)	23µM*	.	.	.	?	.
COc1ccc(C2Nc3ccccc3C(=O)N2Cc2ccccc2)cc1COc1ccc([N+](=O)[O-])c(C)c1 (stereo unspecified)	-16%	.	.	.	-14%	.
Cc1ccc(-c2nn3c(C)nnc3s2)cc1NC(=O)c1ccc(OC(C)C)cc1	?	?	2%	-4%	13µM*	8
COc1ccc(Cl)cc1-c1cc(C(=O)NCc2cccs2)[nH]n1	?	.	-29%	-28%	12µM*	5
COc1cc2c(NC3CCN(C)CC3)nc(N3CCCN(C)CC3)nc2cc1OCC1CCNCC1	-14%	.	.	.	-4%	.
O=C(Cn1nnnc1-c1ccccc1F)Nc1ccc(F)c(F)c1	-21%	.	.	.	-27%	.
O=C(CC1CCCC1)Nc1ccc(Cl)c(S(=O)(=O)N2CCOCC2)c1	16µM*	21µM*	-30%	-7%	?	-1
Cc1ccc(NC(=O)CSc2nc(C3CCCC3)nc3c2c(=O)n(C)c(=O)n3C)c(C)c1	6%	.	.	.	-20%	.
CCN1CCN(C(=O)c2cnn(-c3cccc(C)c3)c2C2CCN(C(=O)OC(C)(C)C)CC2)CC1	?	.	.	.	21µM*	.
COc1ccccc1CNC(=O)CCS(=O)(=O)c1ccc(Cl)cc1	-27%	5%	4%	-2%	0%	-5
CSCCC1NC2(C(=O)Nc3c(C)cc(Cl)cc32)[C@@H]2C(=O)N(C3CCCC3)C(=O)[C@H]12 (stereo partly specified)	21µM*	?	-1%	-9%	?	-9
Cc1ccc(NC(=O)c2oc3ccccc3c2COC(C)C)cc1S(=O)(=O)N1CCOCC1	23µM*	18µM*	-7%	-11%	18µM*	-19
CCOC(=O)C1CCCN(C(=O)CN2C(=O)/C(=C/c3ccc(OC)cc3)Oc3ccccc32)C1 (stereo unspecified)	13µM*	23µM*	-12%	-5%	?	-20
O=C(NCCOc1ccccc1F)c1ccc2c(=O)n3c(nc2c1)CCC3	-18%	?	6%	4%	?	-1
O=C(/C=C/c1ccccc1)CCN1CCOCC1	1.5µM*	.	?	18µM*	0.92µM*	-84*
CCN(CC)C(=O)c1sc2c(c1C)c(=O)n(-c1ccc(Cl)c(Cl)c1)c(=O)n2Cc1cc(=O)n2ccccc2n1	?	.	.	.	-13%	.
C=CCn1c(-c2ccc(N)cc2)nc2ccccc21	-22%	?	14%	-3%	?	-18
O=c1c(CCc2ccccc2)nc2cnc(N3CCOCC3)nc2n1-c1ccccc1	21%	.	.	.	-15%	.
O=C(COc1ccc(Cl)cc1Cl)Nc1cccc2cccnc12	-17%	.	.	.	-25%	.
CCCN1CCC(C(=O)NC(c2ccc(Cl)cc2)c2ccsc2)CC1 (stereo unspecified)	2.9µM*	.	?	?	?	?
Cc1ccc(NC(=O)CN2CCN(Cc3ccccc3)CC2)c(Br)c1	-26%	21µM*	-11%	-3%	?	?
COc1ccc(/C=C/C(=O)NC2CCN(Cc3ccccc3)CC2)cc1OC	-5%	-15%	-1%	-17%	-8%	-8
SMILES	DT40 TDP1 no CPT	ELG1 DNA repair	HT1080NT lethal	HT1080 IDH1KD tx	DT40 TDP1 CPT	IL1B secr inh
COc1ccc(N(C(=O)c2ccccc2C)S(=O)(=O)c2ccc(C)cc2)cc1	?	.	.	.	12µM*	.
CCc1ccc2c(CN3CCC(C(=O)OC)CC3)cc(=O)oc2c1	-29%	19%	-2%	-13%	-1%	13
COc1ccc(Cn2c(=S)[nH]c3cc(OC)c(OC)cc3c2=O)cc1	?	10%	0%	?	14%	-16
COC(CC(=O)NNC(=S)Nc1ccccc1)OC	0%	-9%	14%	?	-2%	-8
COc1cccc(-c2ccc(NC(=O)C3CCCN(Cc4cccc(C)n4)C3)cc2)c1 (stereo unspecified)	23µM*	.	?	?	?	-11
COc1ccccc1C(=O)Nc1ccc(S(=O)(=O)N2CCCCC2c2cccnc2)cc1 (stereo unspecified)	?	23µM*	-29%	?	?	-4
Cn1c(=O)c([N+](=O)[O-])c(N2CCSCC2)c2ccccc21	?	?	-10%	-10%	?	-22
O=C(O)CCSCC(=O)c1ccc2c(c1)OCCO2	-20%	?	-5%	-2%	-21%	36
O=C(c1ccco1)N1CCC[C@@]2(CCN(c3ccncc3)C2)C1	-30%	.	.	.	13%	.
CC(=O)NCCNc1nc(-c2ccccc2CN(C)C)nc2ccccc12	4%	.	.	.	13%	.
CC1CCCCN1CCNC(=O)C1CCCN(c2ncnc3c2nc2n3CCCCC2)C1 (stereo unspecified)	-27%	1%	3%	-11%	16%	5
c1ccc(Cn2nnnc2C(c2cccs2)N2CCc3ccccc3C2)cc1 (stereo unspecified)	29µM*	-13%	?	?	?	-1
O=C(Nc1ccc(N=Nc2ccccc2)c(NC(=O)C2CCCO2)c1)C1CCCO1 (stereo unspecified)	21µM*	9.2µM*	?	?	8.2µM*	-83*
O=C(Nc1cccc(Cl)c1)N(CCN1CCOCC1)Cc1cccc(Cl)c1	?	?	?	?	?	-76*
COC1=C(OC)C(=O)c2ccccc2C1=O	8.9µM*	.	?	?	7.9µM*	.
COc1ccccc1C1NC(c2ccc3c(c2)OCO3)=CC(c2cc(Cl)ccc2O)N1 (stereo unspecified)	4µM*	.	.	.	7.9µM*	.
O=C1CCCN1CCC(=O)N1CCCC(Nc2ccc(F)c(F)c2)C1 (stereo unspecified)	-14%	?	0%	2%	-1%	5
c1ccc([C@H]2CN3C(=N2)Sc2ccccc23)cc1	?	?	-13%	-3%	18µM*	-1
